Data as given in PubChem BioAssay AID504333 (National Center for Advancing Translational Sciences (NCATS), 2011).
In all, about 360,000 compounds went through this assay and about 16,000 (4.4%) were called active. About 9% were inconclusive and are not listed. Calls come from the whole dose curve; as a rule, active = well fitted inhibition curve with a large enough effect; inconclusive = small, poorly fitted or top-dose-only effect; inactive = no such curve, though single readings can be large or run the other way. The list comes from a sample in which actives are over-represented; it also holds similar structures and randomly drawn compounds. Where a call stands in place of a potency, no number is given.

What follows are compounds tested against Bromodomain adjacent to zinc finger domain protein 2B (Homo sapiens) (UniProt Q9UIF8) (assay: qHTS Assay for Inhibitors of BAZ2B). Conditions: AlphaScreen BAZ2B-H3K14Ac peptide displacement; series mostly up to 114 µM.
Excerpt: BAZ2B (bromodomain adjacent to zinc finger domain, 2B) belongs to a family of ubiquitously expressed bromodomain containing proteins, which biological function has not yet been elucidated. […] The interaction of BAZ2B with ISWI mediated by the BAZ1 motif has recently been described. […] The protocol is based on the AlphaScreen (PerkinElmer) displacement assay developed by NCGC [5], but uses the peptide ligand Biot-H3K14Ac, a high affinity binding partner for BAZ2B, in an AlphaScreen format. Although AlphaScreen has significant advantages with its utility in a variety of epigenetic target assays, the primary screening data provided in this deposition should be used with caution due to the prevalence of screening artifacts. The top compound concentration tested was 110uM in this assay, which increases number of actives and potential artifacts. An AlphaScreen counterscreen is highly recommended to be run against any putative actives to eliminate non-specific artifacts. Alternatively, one can use other AlphaScreen assays in PubChem to filter out promiscuous hits. Eberharter, A. et al. ACF1 improves the effectiveness of nucleosome mobilization by ISWI through PHD-histone contacts. The EMBO journal 23, 4029-4039. 2004. PMID: 15457208 [2] Jones, M.H. et al. A novel family of bromodomain genes. Genomics 63, 40-45. 2000. PMID: 10662543 [3] Yasgar, et al. Compound Management for Quantitative High-Throughput Screening. JALA. 2008 Apr;13(2):79-89. PMID: 18496600 [4] Inglese, et al. Quantitative high-throughput screening: a titration-based approach that efficiently identifies biological activities in large chemical libraries. Proc Natl Acad Sci. 1;103(31):11473-8. 2006. PMID: 16864780 [5] Quinn et al. A chemiluminescence-based method for identification of histone lysine methyltransferase inhibitors. Mol Biosyst 6(5): 782-8. 2010. PMID: 20567762 [6] Baell,Holloway. New substructure filters for removal of pan assay interference compounds (PAINS) from screening libraries and for their exclusion in bioassays. J Med Chem. 53(7):2719-40. 2010. PMID: 20131845 NIH Molecular Libraries Probe Production Network [MLPCN] NIH Chemical Genomics Center [NCGC] Structural Genomics Consortium (SGC) NIH Grant: 5U54 MH084681-02
To each well of a 1,536w plate, 2ul of BAZ2B protein (final 50nM) and 1ul biotinylated histone peptide acetylated at Lys14 [b-H3(5-23)K14Ac] (final 50nM) were added in 1x PBS buffer, pH 7.4, containing 0.01% Tween-20, using a nanoliter dispenser. Formation of a protein-peptide complex proceeded at room temperature for 30 min. A Kalypsys pin-tool was employed to transfer 23 nL of library compound solution in DMSO to each well. Following a 30 min incubation of the protein-peptide complex with compounds at room temperature, a mixture of 40 ug/mL each streptavidin-coated donor and nickel chelate acceptor AlphaScreen beads (final 10 ug/mL) were added in a 1ul dispense for a final volume of 4ul. A brief centrifugation followed (1000rpm, 1 min) and were then incubated protected from the light for 20 min at room temperature. Plates were read on an EnVision multilabel plate reader using the 1,536 plate HTS AlphaScreen aperture (excitation time 80 ms, measurement time 240 ms).
Note: nearly all actives have a fitted effect of over 60% in size.
Potency is the fitted concentration of half-maximal effect.

Bromodomain adjacent to zinc finger domain protein 2B (Homo sapiens), sequence (Q9UIF8 whole entry, looked up, the tested form may be a part): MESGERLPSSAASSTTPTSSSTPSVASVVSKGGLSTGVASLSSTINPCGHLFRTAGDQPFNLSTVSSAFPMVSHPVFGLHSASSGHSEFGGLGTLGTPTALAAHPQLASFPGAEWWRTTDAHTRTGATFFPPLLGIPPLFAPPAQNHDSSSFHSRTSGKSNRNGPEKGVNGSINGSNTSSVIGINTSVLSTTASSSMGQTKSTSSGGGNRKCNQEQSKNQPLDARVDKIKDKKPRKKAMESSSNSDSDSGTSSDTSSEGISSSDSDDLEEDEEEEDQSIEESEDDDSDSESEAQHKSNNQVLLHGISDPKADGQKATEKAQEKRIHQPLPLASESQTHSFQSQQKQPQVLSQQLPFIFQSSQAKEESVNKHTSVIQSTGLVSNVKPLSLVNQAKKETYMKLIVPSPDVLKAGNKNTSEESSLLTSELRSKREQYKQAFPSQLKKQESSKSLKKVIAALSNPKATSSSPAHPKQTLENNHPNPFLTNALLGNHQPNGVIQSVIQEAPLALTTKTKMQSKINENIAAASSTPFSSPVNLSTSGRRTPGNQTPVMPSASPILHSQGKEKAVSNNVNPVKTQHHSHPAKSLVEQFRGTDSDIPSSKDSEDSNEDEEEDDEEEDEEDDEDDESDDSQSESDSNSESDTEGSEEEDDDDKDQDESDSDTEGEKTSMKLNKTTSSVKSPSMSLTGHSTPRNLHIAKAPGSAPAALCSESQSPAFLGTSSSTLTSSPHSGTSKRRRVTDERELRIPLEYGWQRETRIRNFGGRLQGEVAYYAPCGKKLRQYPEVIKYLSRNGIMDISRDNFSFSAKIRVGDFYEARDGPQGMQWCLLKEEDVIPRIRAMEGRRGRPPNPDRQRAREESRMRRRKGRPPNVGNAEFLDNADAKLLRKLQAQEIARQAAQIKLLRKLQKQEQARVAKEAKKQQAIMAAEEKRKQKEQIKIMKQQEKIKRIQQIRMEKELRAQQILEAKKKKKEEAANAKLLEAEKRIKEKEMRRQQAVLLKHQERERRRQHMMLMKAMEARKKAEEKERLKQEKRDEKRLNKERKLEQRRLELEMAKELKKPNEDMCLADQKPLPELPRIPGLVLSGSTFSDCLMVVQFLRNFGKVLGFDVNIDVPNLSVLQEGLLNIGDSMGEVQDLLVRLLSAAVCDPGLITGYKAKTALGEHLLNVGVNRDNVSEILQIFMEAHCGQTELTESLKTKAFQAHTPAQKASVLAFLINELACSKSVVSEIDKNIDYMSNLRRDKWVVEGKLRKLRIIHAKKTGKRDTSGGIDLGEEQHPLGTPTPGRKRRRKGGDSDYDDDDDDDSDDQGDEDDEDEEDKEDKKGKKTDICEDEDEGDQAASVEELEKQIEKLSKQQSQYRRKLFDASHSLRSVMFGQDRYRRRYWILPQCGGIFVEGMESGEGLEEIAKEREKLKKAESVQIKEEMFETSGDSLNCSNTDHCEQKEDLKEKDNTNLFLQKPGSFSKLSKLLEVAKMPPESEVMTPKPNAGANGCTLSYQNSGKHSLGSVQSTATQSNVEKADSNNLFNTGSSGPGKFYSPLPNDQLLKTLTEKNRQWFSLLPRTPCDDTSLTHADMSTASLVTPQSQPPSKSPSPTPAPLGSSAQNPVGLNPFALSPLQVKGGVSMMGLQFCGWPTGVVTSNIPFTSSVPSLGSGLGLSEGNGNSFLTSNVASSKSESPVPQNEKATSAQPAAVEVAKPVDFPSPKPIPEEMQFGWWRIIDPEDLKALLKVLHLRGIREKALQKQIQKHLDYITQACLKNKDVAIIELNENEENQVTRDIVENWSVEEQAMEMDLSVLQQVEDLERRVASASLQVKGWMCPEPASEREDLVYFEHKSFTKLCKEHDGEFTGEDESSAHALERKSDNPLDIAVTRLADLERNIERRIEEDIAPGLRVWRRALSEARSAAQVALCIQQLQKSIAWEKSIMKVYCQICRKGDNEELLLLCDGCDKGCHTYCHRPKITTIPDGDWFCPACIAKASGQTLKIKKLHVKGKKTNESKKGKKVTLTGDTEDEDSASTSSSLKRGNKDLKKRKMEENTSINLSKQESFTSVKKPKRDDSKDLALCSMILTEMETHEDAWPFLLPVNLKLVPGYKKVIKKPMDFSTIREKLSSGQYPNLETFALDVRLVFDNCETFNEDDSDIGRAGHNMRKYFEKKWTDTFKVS

SMILES | Potency
Cc1cc2nc(-c3ccc(NC(=O)c4cccnc4)cc3)oc2cc1C | inactive
Cc1oc2ccc(O)c(CN3CCC(C)CC3)c2c1C(=O)Nc1ccccc1 | inactive
CC1=C(c2ccc(C)cc2)S(=O)(=O)NC1=NCCCN1CCN(c2cc(C)ccc2C)CC1 | inactive
CC(C)(C)n1c(=O)[nH]c2c(c1=O)CCC2 | inactive
COc1cccc(CNCCSc2nnnn2C)c1OCc1ccccc1Cl | inactive
COc1ccc(CCNC(=O)C(=O)NCC(c2ccco2)S(=O)(=O)c2cccs2)cc1OC (stereo not drawn) | inactive
CCOC(=O)c1scc(-c2ccc(C)cc2)c1S(=O)(=O)Nc1cc(C)ccc1C | inactive
CCCCc1nn2c(=O)cc(COC(=O)c3ccccc3NC(=O)C(C)(C)C)nc2s1 | inactive
CCN(C(=O)CN1C(=O)/C(=C/c2ccc(F)cc2)SC1=S)C1CCS(=O)(=O)C1 (stereo not drawn) | inactive
Cc1cc(C(=O)Nc2nnc(C3CC3)s2)c(C)s1 | inactive
CCN(CC)S(=O)(=O)c1cc(C(=O)Nc2ccccn2)ccc1C | inactive
CCOc1ccccc1N(C)C(=O)c1cc2c(s1)-c1ccccc1OC2 | inactive
COc1ccc(/C=C2/C(=O)OCc3cc(OC)c(OC)cc32)c(OC)c1 | inactive
CC(C)CC(=O)N1CCN(Cc2cccc(Cl)c2)CC1 | inactive
Cc1cc(Cl)ccc1OCC(=O)N(Cc1ccc(N(C)C)cc1)C1CCS(=O)(=O)C1 (stereo not drawn) | 35.5 µM (active)
Cc1cccc(NC(=O)C2CCCN2S(=O)(=O)c2cccc3nsnc23)c1C (stereo not drawn) | inactive
Cc1ccc2nc(COc3ccccc3NC(=O)Nc3ccc(F)c(Cl)c3)cc(=O)n2c1 | inactive
COc1cc2ccccc2cc1C(=O)Nc1cccc(-c2nc3ccccc3o2)c1 | inactive
CCOC(=O)c1c(-c2ccccc2)oc2ccc(OCC(N)=O)cc12 | inactive
Cc1ccc(Cl)cc1N(C)C(=O)C1CCCN(c2ncnc3onc(-c4ccc(F)cc4)c23)C1 (stereo not drawn) | inactive
O=c1n(Cc2cccc(C(F)(F)F)c2)c2ccccc2c2nc(-c3ccccc3)nn12 | inactive
CCCNC(=O)C1CCC(Cn2c(=O)c3sccc3n(Cc3ccccc3F)c2=O)CC1 (stereo not drawn) | inactive
Cc1cccc(CNC(=O)c2cnc3sc(N4CCCCC4)nn3c2=O)c1 | inactive
CCc1c(C)nc2cc(-c3cccs3)[nH]n2c1=O | inactive
Cn1c(=O)c2c(nc(SCC(=O)Nc3ccc(F)cc3)n2Cc2ccccc2)n(C)c1=O | inactive
CC(=O)N1CCN(c2ccc(NCc3ccc(C(C)C)cc3)cc2)CC1 | 35.5 µM (active)

SMILES | Potency
CC(C)(C)c1ccc(NC(=O)COC(=O)CCc2nc3ccccc3c(=O)[nH]2)cc1 | inactive
CCc1ccccc1NS(=O)(=O)c1ccc2nc(-c3ccccc3)[nH]c2c1 | inactive
C/C(=C\C(=O)c1ccccc1)Nc1cccc(O)c1 | 50.1 µM (active)
CC(=O)c1ccc(NC(=O)CCc2nc(-c3ccc(C)cc3)no2)cc1 | inactive
O=C(NNc1c2ccccc2nc2ccccc12)c1cc2ccccc2cc1O | 8.91 µM (active)
COc1ccc2c(c1)N(C)/C(=C1/SC(=S)N(NC(C)=O)C1=O)S2 | inactive
COc1ccc(CNC(=O)CCN2C(=O)c3ccccc3C2=O)cc1 | inactive
COc1ccc(NS(=O)(=O)c2cc3c4c(c2)CC(=O)N4CCC3)cc1Cl | inactive
Cc1ccc(-c2nn(-c3ccccc3)cc2/C=C2\SC(=S)N(CCCCCC(=O)O)C2=O)o1 | 6.31 µM (active)
Cc1cnc(NC(=O)c2ccccn2)s1 | 35.5 µM (active)
CCN(CC)CCOc1ccc2c(c1)C(=NNC(=O)c1ccccn1)c1cc(OCCN(CC)CC)ccc1-2 | 20 µM (active)
COc1ccc(-c2nnc(SCC(=O)Nc3ccccc3C)o2)cc1OC | inactive
CCc1ccc(NC(=O)CN2C(=O)CCSc3ccc(S(=O)(=O)N4CCCC4)cc32)cc1 | inactive
Cc1c(NS(=O)(=O)c2ccc(NC3CCCC3)c([N+](=O)[O-])c2)c(=O)n(-c2ccccc2)n1C | inactive
Cc1c(C(=O)Nc2ccccn2)oc2ccc(Br)cc12 | inactive
COc1ccc(C2C(C#N)=C(N)N(c3ncn[nH]3)C3=C2C(=O)CCC3)cc1 (stereo not drawn) | 79.4 µM (active)
Cc1cc(OCCCN2CCN(Cc3ccccc3)CC2)ccc1[N+](=O)[O-] | 17.8 µM (active)
CCOC(=O)c1c(NC(=O)COc2cc(C)ccc2C(C)C)sc(C)c1C | inactive
Cc1ccc(OCCCC(=O)Nc2ccc(N3CCOCC3)cc2)cc1 | inactive
COc1ccccc1CNc1nccn(-c2ccc(F)cc2)c1=O | inactive
COc1cc(Cl)ccc1Nc1ncc(C(=O)N2CCN(c3ccccc3OC)CC2)c2ccccc12 | inactive
CCOc1ccccc1NC(=O)Cn1c(=O)n(-c2cccc(C)c2)c(=O)c2c1c1cc(OC)ccc1n2C | inactive
O=C1c2ccccc2C(=O)C1c1ccccc1F | inactive
Cc1ccc(Cl)cc1N1CCN(C(=O)C2CCC(CNS(=O)(=O)c3cccs3)CC2)CC1 (stereo not drawn) | inactive
CN(C(=O)CN1C(=O)/C(=C/c2ccc(Cl)cc2)SC1=S)C1CCS(=O)(=O)C1 (stereo not drawn) | inactive
N/C(=N\OC(=O)c1ccc([N+](=O)[O-])cc1)c1ccccn1 | inactive

SMILES | Potency
CCOC(=O)c1cnc2c(C)cc(C)cc2c1Nc1ccc(N2CCOCC2)cc1 | 7.08 µM (active)
Cn1c(COc2ccc(Cl)cc2)nc2ccccc2c1=O | 50.1 µM (active)
COc1ccc(OC)c(NC(=O)CSC2=Nc3ccccc3C3=NC(CC(=O)NCCc4ccccc4)C(=O)N23)c1 (stereo not drawn) | inactive
O=S(=O)(N/N=C\c1cccn1-c1ccccc1)c1ccc2ccccc2c1 | 35.5 µM (active)
Cc1cc(C)c2c(-c3ccc(F)cc3)c(C#N)c(=O)n(C)c2n1 | inactive
CC(=O)Nc1cccc(NC(=O)CSc2nccn2Cc2ccc(F)cc2)c1 | inactive
O=C(C1COc2ccccc2O1)N(Cc1cccnc1)c1nc2c(F)cc(F)cc2s1 (stereo not drawn) | inactive
COCCN(Cc1ccco1)C(=O)Cn1ncc2c([nH]c3ccccc32)c1=O | inactive
Cc1cc(C)cc(Nc2ncnc3onc(-c4ccc(F)cc4)c23)c1 | inactive
Cc1ccc(NC(=O)c2cccnc2C(=O)Nc2ccc(C)cc2)cc1 | inactive
CCOc1ccc2nc(N3CCC(C(=O)Nc4cc(C)ccc4C)CC3)sc2c1 | inactive
COC(=O)C1=C(C)N(C)C(=S)NC1c1ccccc1 (stereo not drawn) | inactive
CN1C(=O)c2ccccc2Sc2ccc(NC(=O)Cc3ccc(Cl)cc3)cc21 | inactive
Cc1cc(OCCCC(=O)NCCN2C(=O)S/C(=C\c3cccnc3)C2=O)ccc1Cl | inactive
CC(C)Cn1c(=O)c2ccccc2n2c(CCC(=O)N3CCN(c4cccc(Cl)c4)CC3)nnc12 | inactive
Cc1oc(C)c2c(=O)cc(-c3ccc4c(c3)OCO4)cc(OC(=O)c3ccc(Cl)cc3)c12 | inactive
CCc1nnc(NS(=O)(=O)c2ccc(NC(=S)NC(=O)/C=C/c3cccs3)cc2)s1 | 50.1 µM (active)
COc1ccc(N2CCN(S(=O)(=O)CCNC(=O)C(c3ccccc3)c3ccccc3)CC2)cc1 | inactive
O=C(COc1ccccc1[N+](=O)[O-])NC1CC1 | inactive
CCN1CCN(C(=O)CSc2ccc(C)cc2)CC1 | inactive
CC(C)(c1ccccc1)c1ccc(OCCN)cc1 | inactive
CC(=O)c1cccc(NC(=O)c2nc(-c3ccccc3)n(-c3cccc(C)c3)n2)c1 | inactive
Nc1scc[n+]1Cc1cccc2cccnc12 | inactive
Cc1ccc(NC(=O)CN2C(=O)C(c3ccc(F)cc3)=NC23CCCCCC3)c(C)c1 | inactive
Oc1c(CN2CCN(c3ccc(F)cc3)CC2)cc(Cl)c2cccnc12 | 22.4 µM (active)
COc1cccc(NC(=O)CN2C(=O)c3ccccc3Sc3ncccc32)c1 | inactive

SMILES | Potency
Cc1ccc(C)c(S(=O)(=O)c2nnn3c2nc(N2CCOCC2)c2sccc23)c1 | inactive
CCOc1ccc(C(=O)Nc2nccs2)cc1[N+](=O)[O-] | inactive
CC(C)CC(=O)NCC(c1ccc2c(c1)OCO2)N1CCN(c2ccc(F)cc2)CC1 (stereo not drawn) | inactive
COc1ccc(/C=C2/C(=O)N(c3ccccc3)N=C2C)c(OC)c1 | 11.2 µM (active)
Cc1cc(N=Nc2ccc3ccccc3c2)ccc1O | 28.2 µM (active)
Cc1ccc(Nc2nc(N3CCOCC3)nc(N3CCOCC3)n2)cc1Cl | inactive
Cc1ccc(SCC(=O)Nc2ncc(C)s2)cc1 | inactive
CCN(CC)c1ccc(NC(=O)CN2CCN(CC(=O)Nc3ccc(Cl)cc3)CC2)cc1 | 20 µM (active)
COc1ccc(Cl)cc1NC(=O)CCS(=O)(=O)c1cc2c(cc1C)NC(=O)CO2 | inactive
CC1CCN(c2oc(-c3ccccc3F)nc2C#N)CC1 | 14.1 µM (active)
CCOC(=O)c1ccc(NC(=O)Cn2c(=O)n(-c3ccc(C)cc3)c(=O)c3c2cnn3C)cc1 | inactive
O=C(O)c1ccc(N/N=C/c2cn(-c3ccccc3)nc2-c2cccs2)cc1 | 79.4 µM (active)
CCOc1ccccc1NC(=O)CSc1ncc(S(=O)(=O)c2ccc(C(C)(C)C)cc2)c(=O)[nH]1 | inactive
COc1ccc(-c2noc(CSc3nnc(-c4ccccc4)n3-c3ccc(F)cc3)n2)c(OC)c1 | inactive
CCOC(=O)c1c(S(=O)(=O)NCC(=O)Nc2ccc(Cl)c(C(F)(F)F)c2)c(C)n(C)c1C | inactive
COc1ccccc1CNC(=O)CCn1c(=O)c2ccccc2n(CC(=O)Nc2ccc(Br)cc2F)c1=O | inactive
CCOc1ccc(CNCc2c(C(=O)O)c(C)n(Cc3cccc(OC)c3)c2C)cc1OC | inactive
NS(=O)(=O)c1cccc(NC(=O)CN2CCCc3ccccc32)c1 | inactive
CC1Cc2cc(S(=O)(=O)CCC(=O)NCc3ccc(Cl)cc3)ccc2N1C(=O)C1CC1 (stereo not drawn) | inactive
COc1ccc(-c2csc(NC(=O)COC(=O)Cc3ccc(Cl)cc3Cl)n2)cc1 | inactive
COc1cccc(NC(=O)c2ccc3nc(CCc4ccccc4)oc3c2)c1 | inactive
CCOc1ccc(CCNC(=O)c2ccc3c(c2)sc2nc(-c4ccc(F)cc4)cn23)cc1OCC | inactive
COc1ccccc1NC(=O)CSc1oc(-c2ccco2)nc1S(=O)(=O)c1ccc(Br)cc1 | inactive
Cc1ccc(N2CC(c3nnc(Cc4ccccc4Cl)o3)CC2=O)cc1 (stereo not drawn) | inactive
Cc1oc2cc([N+](=O)[O-])c(O)c([N+](=O)[O-])c2c1C(=O)c1ccc(Br)cc1 | 35.5 µM (active)
